Measured values published in publication PMC12864922, “TDP-43 directly inhibits mRNA accumulation in neurites through modulation of mRNA stability”.
Over roughly 9,900 sequences, “r (bound/input frequency ratio)” has its median near 0.7; the highest 2% begin near 6.5. Only a selection was taken, and the highest values are over-represented in it overall.

B1: ENSMUSG00000061578.1547|Ksr2|98:102 (ssRNA)
RNA: GGGAGUUCUACAGUCCGACGAUCGCUUCGAUAUCCGCAUGCUAUUUAUAAAGUUUUCUACACUUCUCAAAAAAAAAAAUAUUUCUAACCUUGGCUGUUGGACAGUCUGUGAGCCUGUGAGCCGGCAAGCCUGUUGUUUCUACACAUUAGUGCAAUGUUAGUGAGAAUCCAGUGUCUGAGUUAUUAAUGCCAAUAAAGAAUUUGAGAAUUACUGCAUCCGCUGCUGUCACUCCAGGUCAGAACUCUGCUGUUGUCUGUUGGAUGGAAGGAAGCUCCAGAGUGAGGAACAAUGGUUGCUAACUGCCUCUUGCGGUCGCACUAGUGUGGAAUUCUCGGGUGUCAAGG
B2: ENSMUSG00000022095.37|Fam160b2|125:129 (ssRNA)
RNA: GGGAGUUCUACAGUCCGACGAUCGCUUCGAUAUCCGCAUGCUAACCUCACCUGUUGACCCCACGAGCUGAGGUUUCAAGGAGGUGCUGGCUCCUAAGGCAGUGGUAUUCUUGGAGCCUUUUAGAGGAGCUAGAGGAUGGCCAGUGAGCGCCUAGAUGCUGCCCUGCAACACAUGCGUGACUAUCUCUGCUAUAUUGUGACCAGGGCCACAACAUGAGACAACUCCAGGGGCCAGGGAGAUGAACUGCUGUCUUUGAGGCUGGCUAAAAAAACAAUCCAGUCCAGAGAGAUGGGGAGGGGGGGACUCUUGCGGUCGCACUAGUGUGGAAUUCUCGGGUGUCAAGG
B3: ENSMUSG00000032194.151|Kank2|256:260 (ssRNA)
RNA: GGGAGUUCUACAGUCCGACGAUCGCUUCGAUAUCCGCAUGCUAACUUCUAGAAAUACUUUCAGACCUACAGACAAAAAAGAAAAAAGGCCAUUCCGGAGUGACUCCCAGCAUCACAGCCCAGAACCUCCUCCUCAAAGGAGAGUAAACAGAGACUGUGAUACUGACCAAGUACAGGCGCUCGCUAUGAAGCCCAUAUGUUCCUGAUUAAGAGCUGGCUGGCCUCAGAGCACUCCCAGAACUAGCUUAAAGUGACAGGCUUUGCUGAAAUCCAAAGGGACAAAAGAGUAGUUUUAUGUUACACACUCUUGCGGUCGCACUAGUGUGGAAUUCUCGGGUGUCAAGG
B4: ENSMUSG00000029028.13|Lrrc47 (ssRNA)
RNA: GGGAGUUCUACAGUCCGACGAUCGCUUCGAUAUCCGCAUGCUACCCUCCCCACGUGACUGUGGUCCGCUGACAGGCUCCUGUAGGUGUGGGUGUGCUGUAGGUGUCUGUGUGGGUGUGGGUGUGCUGUAGGUGUCUGUGUGGGUGUGGGUGUGCUAUAGGUAUCUGUGGGUGUGCUGUAGGUGUCUGUGUGGGUGUGCUGUAGGUGUCUGUGUAGGUGUGGGUGUGCUGUAGGUGUCUGUGUGGGUGUGCUAGGUGUCUGUAUAGGUGUGGGUGUGCUGUAGAUGUCUGUGUAGGUAUGGGUGCUCUUGCGGUCGCACUAGUGUGGAAUUCUCGGGUGUCAAGG
B5: ENSMUSG00000029028.13|Lrrc47|42:46;48:52;64:69;71:75;77:81;93:98;100:104;106:110;127:131;143:148;150:154;166:170;173:177;179:183;195:200;202:206;223:227;229:233 … (ssRNA)
RNA: GGGAGUUCUACAGUCCGACGAUCGCUUCGAUAUCCGCAUGCUACCCUCCCCACGUGACUGUGGUCCGCUGACAGGCUCCUGUAGCACACGCACACCUGUAGGUGUCACACACGCACACGCACACCUGUAGGUGUCACACACGCACACGCACACCUAUAGGUAUCUGUGGCACACCUGUAGGUGUCACACACGCACACCUGUAGGUGUCACACAAGCACACGCACACCUGUAGGUGUCACACACGCACACCUAGGUGUCUGUAUAGCACACGCACACCUGUAGAUGUCACACAAGCAUACGGUGCUCUUGCGGUCGCACUAGUGUGGAAUUCUCGGGUGUCAAGG
B6: ENSMUSG00000029028.12|Lrrc47|48:52;54:58;70:75;77:81;83:87;99:104;106:110;112:116;133:137;149:154;156:160;172:176;179:183;185:189;201:206;208:212;229:233;235:23 … (ssRNA)
RNA: GGGAGUUCUACAGUCCGACGAUCGCUUCGAUAUCCGCAUGCUACACCCUCCCUCCCCACGUGACUGUGGUCCGCUGACAGGCUCCUGUAGCACACGCACACCUGUAGGUGUCACACACGCACACGCACACCUGUAGGUGUCACACACGCACACGCACACCUAUAGGUAUCUGUGGCACACCUGUAGGUGUCACACACGCACACCUGUAGGUGUCACACAAGCACACGCACACCUGUAGGUGUCACACACGCACACCUAGGUGUCUGUAUAGCACACGCACACCUGUAGAUGUCACACAAGGUACUCUUGCGGUCGCACUAGUGUGGAAUUCUCGGGUGUCAAGG
B7: ENSMUSG00000029028.11|Lrrc47 (ssRNA)
RNA: GGGAGUUCUACAGUCCGACGAUCGCUUCGAUAUCCGCAUGCUACCUGAUCACCCUCCCUCCCCACGUGACUGUGGUCCGCUGACAGGCUCCUGUAGGUGUGGGUGUGCUGUAGGUGUCUGUGUGGGUGUGGGUGUGCUGUAGGUGUCUGUGUGGGUGUGGGUGUGCUAUAGGUAUCUGUGGGUGUGCUGUAGGUGUCUGUGUGGGUGUGCUGUAGGUGUCUGUGUAGGUGUGGGUGUGCUGUAGGUGUCUGUGUGGGUGUGCUAGGUGUCUGUAUAGGUGUGGGUGUGCUGUAGAUGUCUGUGCUCUUGCGGUCGCACUAGUGUGGAAUUCUCGGGUGUCAAGG
B8: ENSMUSG00000029028.12|Lrrc47 (ssRNA)
RNA: GGGAGUUCUACAGUCCGACGAUCGCUUCGAUAUCCGCAUGCUACACCCUCCCUCCCCACGUGACUGUGGUCCGCUGACAGGCUCCUGUAGGUGUGGGUGUGCUGUAGGUGUCUGUGUGGGUGUGGGUGUGCUGUAGGUGUCUGUGUGGGUGUGGGUGUGCUAUAGGUAUCUGUGGGUGUGCUGUAGGUGUCUGUGUGGGUGUGCUGUAGGUGUCUGUGUAGGUGUGGGUGUGCUGUAGGUGUCUGUGUGGGUGUGCUAGGUGUCUGUAUAGGUGUGGGUGUGCUGUAGAUGUCUGUGUAGGUACUCUUGCGGUCGCACUAGUGUGGAAUUCUCGGGUGUCAAGG
B9: ENSMUSG00000029028.11|Lrrc47|54:58;60:64;76:81;83:87;89:93;105:110;112:116;118:122;139:143;155:160;162:166;178:182;185:189;191:195;207:212;214:218;235:239;241:2 … (ssRNA)
RNA: GGGAGUUCUACAGUCCGACGAUCGCUUCGAUAUCCGCAUGCUACCUGAUCACCCUCCCUCCCCACGUGACUGUGGUCCGCUGACAGGCUCCUGUAGCACACGCACACCUGUAGGUGUCACACACGCACACGCACACCUGUAGGUGUCACACACGCACACGCACACCUAUAGGUAUCUGUGGCACACCUGUAGGUGUCACACACGCACACCUGUAGGUGUCACACAAGCACACGCACACCUGUAGGUGUCACACACGCACACCUAGGUGUCUGUAUAGCACACGCACACCUGUAGAUGUCUGUGCUCUUGCGGUCGCACUAGUGUGGAAUUCUCGGGUGUCAAGG

molecular target: TDP-43 (Homo sapiens, UniProt Q13148 1-414); test: RNA Bind-n-Seq with designed 260-mer pool; 25 mM Tris-HCl, 150 mM KCl, 3 mM MgCl2, BSA (printed 500 mg/mL), 20 units/mL SUPERase IN; pH not stated; 500 nM RNA pool, 1 h, 4 C; TDP-43 5, 50, 500 nM; high values mean tight binding; details: protein: recombinant; tags: SBP (GST cleaved off with PreScission; pGEX-GST-SBP)
In short: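 For each oligo, R gives binding as its mapped-read-normalized abundance after pulldown divided by its abundance in input. Bead-captured SBP-tagged TDP-43 (5, 50 or 500 nM) was incubated with 500 nM of an in vitro-transcribed 260-nt 3′ UTR oligo pool for 1 h at 4 °C in 25 mM Tris-HCl, 150 mM KCl, 3 mM MgCl2, BSA and SUPERase IN on streptavidin beads. Washed, biotin-eluted RNA was reverse transcribed, PCR-amplified and sequenced.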

Sequence of TDP-43 (Q13148 whole entry): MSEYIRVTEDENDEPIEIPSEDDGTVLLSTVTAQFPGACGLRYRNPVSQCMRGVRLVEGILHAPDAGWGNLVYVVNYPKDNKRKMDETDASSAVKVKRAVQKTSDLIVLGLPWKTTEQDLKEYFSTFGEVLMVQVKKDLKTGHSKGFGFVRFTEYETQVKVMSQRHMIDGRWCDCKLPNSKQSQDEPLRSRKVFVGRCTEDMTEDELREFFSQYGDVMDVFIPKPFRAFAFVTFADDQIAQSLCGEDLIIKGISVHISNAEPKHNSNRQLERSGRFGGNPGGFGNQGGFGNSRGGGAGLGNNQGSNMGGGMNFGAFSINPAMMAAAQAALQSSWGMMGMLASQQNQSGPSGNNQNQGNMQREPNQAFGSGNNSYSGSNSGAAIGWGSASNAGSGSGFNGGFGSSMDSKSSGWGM

Binder	binding signal
B1	0.38 R (bound/input frequency ratio)
B2	1.26 R (bound/input frequency ratio)
B3	0.163 R (bound/input frequency ratio)
B4	7.14 R (bound/input frequency ratio)
B5	1.01 R (bound/input frequency ratio)
B6	1.21 R (bound/input frequency ratio)
B7	7.32 R (bound/input frequency ratio)
B8	5.27 R (bound/input frequency ratio)
B9	1.45 R (bound/input frequency ratio)
